# In the library only some 10% were active in any assay of this set; here they are far more common.
# SW480 rereplic: A quantitative high throughput screen for small molecules that induce DNA re-replication in SW480 colon adenocarcinoma cells | SW480 DNA re-replication, Hoechst DNA content imaging, 48 h | Potency, µM (doses to about 46.1 µM), for inactives: top-dose re-replication activation, actives largely listed as activators | 340,000 tested, 1.8% active; also: % of control where 0% means no effect; nearly all actives have a fitted effect of over 55% in size
#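 Image-based DNA-content assay: after two days of treatment, nuclei were labelled with the DNA dye Hoechst and imaged, and hits were compounds raising the count of nuclei showing high fluorescence intensity.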
# RORgamma inh: qHTS for inhibitors of ROR gamma transcriptional activity | Nuclear receptor ROR-gamma (Mus musculus), P51450 | Drosophila S2 Gal4-RORgamma UAS-luciferase reporter, 20 h | Potency, µM (doses to about 53.6 µM), for inactives: at the highest dose activity change, negative = inhibition, actives largely listed as inhibitors | 310,000 tested, 5.4% active; also: % is scaled to controls: 0 for no effect and ±100 for the full control effect; nearly all actives have a fitted effect of over 60% in size
# Target sequence (P51450 whole entry, looked up, the tested form may be a part): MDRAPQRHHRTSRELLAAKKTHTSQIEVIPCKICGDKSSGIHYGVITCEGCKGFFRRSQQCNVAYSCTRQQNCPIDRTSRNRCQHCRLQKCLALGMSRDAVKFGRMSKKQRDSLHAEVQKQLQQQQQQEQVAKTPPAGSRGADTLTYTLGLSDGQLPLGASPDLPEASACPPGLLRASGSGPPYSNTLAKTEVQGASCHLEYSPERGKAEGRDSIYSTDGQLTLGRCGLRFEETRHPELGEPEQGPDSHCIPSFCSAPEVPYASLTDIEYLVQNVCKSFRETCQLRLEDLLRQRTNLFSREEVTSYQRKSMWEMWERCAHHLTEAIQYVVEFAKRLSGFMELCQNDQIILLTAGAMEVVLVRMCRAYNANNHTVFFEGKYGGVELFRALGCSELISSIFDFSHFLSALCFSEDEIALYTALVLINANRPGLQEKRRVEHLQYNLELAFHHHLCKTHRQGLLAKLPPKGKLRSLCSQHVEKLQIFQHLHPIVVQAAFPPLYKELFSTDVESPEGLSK
#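 Stably transfected Drosophila Schneider cells are the test system, with ROR gamma fused to Gal4 and luciferase under UAS control; luminescence is read after 20 hr of 700 uM copper sulfate induction at ambient temperature.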
# VP16 counter: VP16 counterscreen qHTS for inhibitors of ROR gamma transcriptional activity; Drosophila S2 Gal4-VP16 UAS-luciferase, luminescence, 20 h; Potency, µM (top dose mostly 53.6 µM), inactives show top-dose activity, negative = inhibition, usual class: inhibitors; 310,000 tested, 3.5% active; AID 2546, 2010;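 also: Gal4-VP16 expression switched on by copper sulfate through the metallothionein promoter; % is scaled to controls: 0 for no effect and ±100 for the full control effect; nearly all actives have a fitted effect of over 50% in size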
# MCF10A rerep: A quantitative high throughput screen for small molecules that induce DNA re-replication in MCF 10a normal breast cells; AID 624296, 2012; 350,000 tested, 2.9% active; Potency, µM (highest dose often 46.1 µM), for inactives: at the highest dose activity, positive = re-replication, usual class: activators; MCF 10A DNA re-replication, Hoechst nuclear intensity, 48 h; also: % of control where 0% means no effect; nearly all actives have a fitted effect of over 50% in size
# ELG1 repair inh: qHTS screen for small molecules that inhibit ELG1-dependent DNA repair in human embryonic kidney (HEK293T) cells expressing luciferase-tagged ELG1 | HEK293T ELG1-luciferase reporter, luminescence, 16 h; DNA damage induced by 5-fluorouridine | Potency, µM (series often up to 46.1 µM), without a hit: at the highest dose activity change, negative = inhibition, hits mostly inhibitors | 330,000 tested, 2.3% active | AID 504467, 2011; also: % is scaled to controls: 0 for no effect and ±100 for the full control effect; nearly all actives have a fitted effect of over 55% in size
#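 In this reporter screen, reduction of luminescence relative to DMSO vehicle indicated activity. Compounds and 5-fluorouridine were added together to 2,000 cells per well, incubated for 16 hr at 37 °C, then developed with ONE-Glo.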
# Active calls of the source: *; ? = inconclusive; nt = not tested or not shown; [ ] = another dose, or the depositor's remark. Calls follow the shape of the dose curve; as a rule, active = well fitted curve in the direction sought with a large enough effect; inconclusive = small, poorly fitted or top-dose-only effect, or another doubt; inactive = no such curve, though single readings can be large; an effect the other way counts as inactive or inconclusive. Potency is read from the fitted curve at half-maximal effect.
SMILES,SW480 rereplic,RORgamma inh,VP16 counter,MCF10A rerep,ELG1 repair inh
Nc1nc(-c2ccccc2)c(CCCNc2ccccc2)c(=O)[nH]1,?,nt,nt,10%,nt
Cc1ccc(NC(=O)/C=C\C(=O)O)c([N+](=O)[O-])c1,-7%,-16%,7%,-5%,21%
Cc1ccc(CNC(=O)c2cc3ccccc3oc2=O)cc1,-6%,nt,nt,2%,nt
CCCn1c(N)c(C(=O)COC(=O)c2c(C)noc2C)c(=O)n(C)c1=O,4%,21%,-14%,4%,23µM*
COc1ccc(N2CCN(C3CCCN(Cc4cccc(C)c4)C3)CC2)cc1 (configuration not stated),10%,5%,3%,-2%,-8%
CCOC(=O)c1c(NC(=O)COC(=O)CNC(=O)c2ccco2)sc(C(C)=O)c1C,-1%,-3%,-4%,12%,-10%
CCOC(=O)c1cc(-c2ccc(OC)cc2)nc2c1c(C)nn2CCC#N,6%,-6%,-1%,?,3.7µM*
CCOC(=O)CC1COCCN1C(=O)CCc1nnc(-c2ccsc2)o1 (configuration not stated),-5%,12%,-12%,1%,?
Cc1ccc(CN2CC(C(=O)OCc3ccccc3Cl)CC2=O)cc1 (configuration not stated),-1%,nt,nt,-2%,?
Cc1c2c(nc3ccccc13)CCC(C(C)(C)C)C2 (configuration not stated),-12%,4µM*,?,?,?
Cc1nc(SCC(=O)NC2CCCC2)c2c(C)c(C)sc2n1,0%,1%,22%,?,7%
CC1(C)Cc2[nH]c(=S)c(C#N)cc2CO1,-6%,20µM*,?,?,8%
O=C(CNC(=S)NC(=O)C1CCCCC1)c1ccccc1,?,7.9µM*,?,-39%,?
CC(=O)Nc1nnc(COc2ccccc2)s1,18µM*,-2%,-16%,-2%,?
Cc1ccccc1NC(=O)CN1CCN(C(=O)c2ccco2)CC1,-11%,-3%,0%,0%,2%
CC(C)(C)NC(=O)C(c1ccccn1)N(C(=O)c1csnn1)C1CCCCC1 (configuration not stated),-11%,0%,-14%,-8%,11%
CCCN(C(=O)COC(=O)c1nc2nc(C)cc(C)n2n1)C1CCS(=O)(=O)C1 (configuration not stated),-44%,nt,nt,-12%,6%
Nc1nc(Nc2ccccc2)nc(NCc2ccccc2)c1[N+](=O)[O-],11%,28%,-16%,12%,21µM*
Cc1ccc(C)c(C(C)NC(=O)Cc2cccs2)c1 (configuration not stated),-4%,2%,-2%,9%,8%
CCCOc1ccc(NC(=O)C2CC(=O)N/C(=N/N=C(C)/C=C/c3ccc(N(C)C)cc3)S2)cc1 (configuration not stated),18µM*,2.8µM*,3.2µM*,5.2µM*,?
CNC(=S)N(CCc1c(C)[nH]c2ccc(Cl)cc12)Cc1cccs1,nt,?,-3%,nt,?
CCOC(=O)c1c(NC(NC(=O)C(C)C)C(Cl)(Cl)Cl)sc2c1CCC2 (configuration not stated),?,?,5%,23µM*,-12%
COc1ccc(S(=O)(=O)N(CC(=O)N2CCN(c3ccccc3OC)CC2)c2ccccc2)cc1,2%,19%,-6%,1%,21µM*
CCCn1nc(NC(=O)C(C)(C)C)c2cc3cc(OC)ccc3nc21,21µM*,-3%,3%,15µM*,-22%
CCOC(=O)/C(=N/Nc1ccccc1)c1csc(Nc2ccccc2)n1,?,-41%,-21%,?,?
SMILES,SW480 rereplic,RORgamma inh,VP16 counter,MCF10A rerep,ELG1 repair inh
CCOC(=O)CSC1=NC(=O)/C(=C\c2ccc(OC(C)=O)cc2)S1,?,0%,-9%,2.6µM*,?
NC(=O)NNC1=Nc2cccc3cccc1c23,-2%,-35%,-11%,-1%,-11%
COc1ccc(-c2nn(-c3ccccc3)cc2C(=O)OCC(=O)c2ccc(C)c([N+](=O)[O-])c2)cc1,1%,?,18µM*,?,-28%
COc1ccc(CN2CCN(Cc3ccc(C(F)(F)F)cc3)CC2)c(OC)c1,16µM*,17%,-9%,3%,-22%
O=C(NNC(=O)c1cc(-c2cccnc2)nc2ccccc12)Nc1ccc(Cl)cc1,-5%,31%,-1%,?,?
CC1=Nc2nc(N3CCCCC3)c(C#N)c3c4c(nc(c23)N1)N(c1ccc(C(C)C)cc1)C(=O)C4,3%,42%,-14%,3%,-2%
O=C(Nc1ccc2[nH]c(=O)[nH]c2c1)C(F)(F)F,-54%[1.84 µM],-18%,9%,-29%,-14%
CCN(CC)C(=O)CSc1nnc([C@@H](N)C(C)C)o1,0%,-6%,0%,0%,15%
CC1CCN(S(=O)(=O)c2cccc(C(=O)NC3CCCCC3)c2)CC1,-13%,?,-2%,8%,-14%
Cc1c(C(=O)N2CCN(c3cccc(Cl)c3)CC2)cccc1[N+](=O)[O-],3%,?,4%,2%,?
Cc1cc2oc(=O)c(CC(=O)NCCCO)c(C)c2c2occ(C(C)(C)C)c12,5%,18%,?,20%,6%
CCC1(c2ccccc2)NC(=O)N(CC(=O)Nc2ccc(S(=O)(=O)NC3=NCCCCC3)cc2)C1=O (configuration not stated),-3%,nt,nt,-1%,20%
CCc1nc(SCC(=O)Nc2ccccc2Cl)n[nH]1,9.2µM*,15%,8%,-5%,5%
COc1ccccc1-c1nnc(NC(=O)CSc2nncn2C)s1,2%,8.9µM*,?,-2%,?
CCn1c(C)nc2cc(C(=O)OC)ccc21,-99%,21%,1%,-37%,?
CN(C)CCNC(=O)/C(=C/c1ccc(-c2ccc(Cl)cc2)o1)NC(=O)c1ccccc1,?,?,?,?,1%
CCN1CCN(C(=O)c2cc3c(s2)-c2ccccc2S(=O)(=O)C3)CC1,-1%,-5%,2%,15%,16%
COc1ccc(S(=O)(=O)n2nc(OC(C)=O)cc2N(C(C)=O)C(C)=O)cc1,1%,-26%,-14%,30%,10%
COc1ccccc1NC(=O)CSc1nc2sc(C)c(C)c2c(=O)n1C,-2%,?,?,11%,15µM*
CCCC12CN3CCN(CC(C3)/C1=N\NC(=O)Nc1ccccc1)C2,-2%,-5%,-3%,5%,1%
CCN(CC)C(=O)[C@H]1CC(CC(=O)NCC23CC4CC(CC(C4)C2)C3)C(=O)N2CCc3c([nH]c4ccc(OC)cc34)[C@]12C (some centres not stated),0%,nt,nt,?,23µM*
Cc1ccc(-c2cnc3n2CCCCC3)cc1,0%,3.5µM*,-15%,16%,?
Cc1ccc(NC(=O)CN(C)S(=O)(=O)c2cccs2)c(Br)c1,1%,20%,22%,2%,?
Cc1ccccc1OCc1nc2ccccc2c(=O)n1/N=C/c1c[nH]c2ccccc12,?,?,-19%,16µM*,?

# High-throughput results (PubChem)
